The list is not random: actives were taken first. Their share in the collection is about 3%.
SENP7 inh – inhibitors of human SENP7 protease | Q9BQF6 | recombinant SENP7, Z-RLRGG-aminoluciferin luminescence, 40 min | inhibition, % at 5 µM | 330,000 compounds, 1.5% hits;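 active means inhibition above about 50% at the single test dose, limit read from the data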;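 further: plate controls were DMSO with enzyme for no effect and no enzyme buffer wells for full effect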
Target sequence (Q9BQF6 706-1050 limits assumed): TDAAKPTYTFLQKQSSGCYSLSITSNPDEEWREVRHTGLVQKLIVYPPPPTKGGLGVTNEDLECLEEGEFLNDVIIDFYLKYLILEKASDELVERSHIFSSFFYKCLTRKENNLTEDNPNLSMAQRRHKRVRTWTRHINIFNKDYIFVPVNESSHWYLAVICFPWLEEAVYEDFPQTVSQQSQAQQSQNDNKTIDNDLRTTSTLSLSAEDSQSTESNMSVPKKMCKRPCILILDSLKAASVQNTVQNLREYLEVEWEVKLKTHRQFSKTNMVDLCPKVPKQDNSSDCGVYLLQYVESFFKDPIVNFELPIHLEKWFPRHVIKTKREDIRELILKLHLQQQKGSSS
SENP8 block-1 – SENP8 (human) protease inhibition | Q96LD8 | recombinant SENP8, Nedd8 substrate fluorescence | inhibition, % at 20 µM | 360,000 compounds, 0.64% hits | AID 602440; in the data active means inhibition mostly above about 40%, no sharp cut-off; inactive means mostly below about 27%
Target sequence (Q96LD8 whole entry, looked up): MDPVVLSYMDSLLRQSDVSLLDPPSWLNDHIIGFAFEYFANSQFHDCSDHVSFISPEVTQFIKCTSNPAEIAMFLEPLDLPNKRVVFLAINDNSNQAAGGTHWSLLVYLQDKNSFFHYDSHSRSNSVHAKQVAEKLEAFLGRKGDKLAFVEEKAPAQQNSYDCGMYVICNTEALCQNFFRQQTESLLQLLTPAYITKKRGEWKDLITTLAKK
PPC-1+TRAIL kill – kills PPC-1 cancer cells in the presence of TRAIL; PPC-1 cells + TRAIL, ATPLite viability luminescence; cell killing (% activity), % at 4 µM or 5 µM; 220,000 compounds, 0.41% hits;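 active means cell killing above 50% in the first pass at 4 µM, then a duplicate retest at 5 µM averaging 50% or more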;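 further: plate controls were cells with TRAIL plus DMSO for no effect and medium-only wells lacking cells for full effect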
SENP6 inh – blocks the human protease SENP6; Q9GZR1; Recombinant SENP6 catalytic domain, aminoluciferin luminescence; inhibition, % at 10 µM; 330,000 compounds, 1.8% hits; AID 2599;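 active means inhibition above about 50% at the single tested dose, limit read from the data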;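 further: plate controls were DMSO wells with enzyme for no effect and DMSO wells lacking enzyme for full effect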
SENP8 block-2 – SENP8 protease inhibition. purified SENP8, Z-RLRGG-aminoluciferin cleavage, luminescence. inhibition, % at 10 µM. 330,000 compounds, 1.2% hits; in the data active means inhibition above about 50%
TRAIL sens C8 – sensitizes caspase-8 expressing cells to TRAIL | 360,000 compounds, 1% hits | NB7+C8 cells + TRAIL, ATPlite viability luminescence | AID 624354 | inhibition (viability loss, TRAIL sensitization), % at 10 µM;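 active means compounds causing at least 50% loss of cell viability in the single-dose screen, relative to plate controls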
SENP8 confirm – human SENP8 inhibition, confirmed; shares compounds with SENP7 inh; Recombinant SENP8, Z-RLRGG-aminoluciferin luminescence, 60 min; inhibition, % at 12.5 µM; 6,200 compounds, 40% hits;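 active means mean inhibition across replicates above about 50%, limit read from the data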
SENP6 conf – confirmation of human SENP6 protease inhibitors; shares compounds with SENP7 inh; recombinant SENP6, Z-RLRGG-aminoluciferin luminescence; inhibition, % at 12.5 µM; 6,200 compounds, 58% hits; AID 488915
SENP7 confirm – human SENP7 inhibition, confirmed | shares compounds with SENP7 inh | inhibition, % at 12.5 µM | recombinant SENP7, Z-RLRGG-aminoluciferin luminescence, 40 min | 6,200 compounds, 69% hits
Casp3 select – caspase-3 inhibition (SENP selectivity assay). shares compounds with SENP7 inh. 6,200 compounds, 60% hits. purified caspase-3, Z-DEVD-aminoluciferin luminescence, 60 min. inhibition, % at 12.5 µM;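 active means mean inhibition above about 50%, limit read from the data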;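 further: plate controls were enzyme with DMSO for no effect and wells without caspase-3 for full effect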
Target sequence (P42574 28-227 limits assumed): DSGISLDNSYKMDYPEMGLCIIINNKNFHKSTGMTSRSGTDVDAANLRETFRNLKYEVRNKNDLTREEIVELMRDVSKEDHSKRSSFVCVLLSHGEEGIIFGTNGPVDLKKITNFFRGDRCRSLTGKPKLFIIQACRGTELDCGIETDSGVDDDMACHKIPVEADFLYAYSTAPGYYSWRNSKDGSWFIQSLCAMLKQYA
SENP luc ctr – counter-screen for SENP inhibitors: luminescence interference; 6,200 compounds, 39% hits; inhibition, % at 12.5 µM; shares compounds with SENP7 inh; Pre-incubated SENP8/Z-RLRGG-aminoluciferin, luciferase luminescence interference; AID 488919;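 active means mean inhibition above about 50% when retested at one dose, limit read from the data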;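 further: plate controls were DMSO wells with completed reaction for no effect and substrate without enzyme for full effect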
* marks the source's active call; other numbers are inactive results; . = no result given.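 How the source made its calls, unless noted: active means mean inhibition above about 50% in the one-dose retest (limit read from the data); inactive means the rest.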

SMILES | SENP7 inh | SENP8 block-1 | PPC-1+TRAIL kill | SENP6 inh | SENP8 block-2 | TRAIL sens C8 | SENP8 confirm | SENP6 conf | SENP7 confirm | Casp3 select | SENP luc ctr
Nc1cccc(-c2cnc3ccccc3n2)c1 | 57.9* | 15.8 | . | 68.0* | 51.2* | 2.7 | -9.9 | 37.6 | 78.3* | 75.4* | 49.3
O=C1CCCC(O)=C1N=Nc1cccc(C(=O)O)c1 | 80.0* | 20.8 | 11.3 | 76.5* | 60.8* | 3.5 | 13.9 | 78.1* | 95.5* | 21.6 | 69.5*
CCn1cc(Cl)c(C(=O)Nc2cccc(CN3CCOCC3)c2)n1 | -5.0 | 2.8 | . | 2.6 | 2.0 | 11.4 | . | . | . | . | .
CC(C)C[C@@H](CN1CCCC1CN1C(=S)NC[C@@H]1Cc1ccc(O)cc1)N1C[C@H](Cc2ccccc2)N(CC2CCCCCC2)C1=S (stereo partly specified) | . | -8.3 | . | . | . | 23.2 | . | . | . | . | .
COc1cccc(NC(=O)COC(=O)c2c(C)nn(-c3ccccc3)c2C)c1 | 73.5* | 9.6 | . | 75.9* | 65.4* | 15.0 | 70.8* | 66.7* | 90.4* | 69.7* | 74.7*
Cc1ccc(C(=O)c2coc3ccc(O)cc23)cc1 | 91.7* | 27.8 | . | 86.3* | 88.1* | 21.7 | 6.1 | 93.8* | 100.4* | 84.3* | 84.0*
Cc1ccc(NC(=O)C(=O)c2c[nH]c3ccccc23)cc1 | 69.6* | 16.1 | . | 66.0* | 46.6 | 29.5 | 51.7* | 49.4 | 87.1* | 44.9 | 10.9
COc1ccc(CCNC(=O)COc2cccc(-n3cnnn3)c2)cc1 | 0.0 | 15.0 | . | -5.6 | 4.8 | -28.4 | . | . | . | . | .
O=C(Oc1ccc2ccccc2c1)c1ccccc1 | -3.5 | 4.7 | 11.0 | 83.4* | 70.8* | -4.4 | 73.5* | 86.2* | 95.1* | 65.7* | 69.6*
O=C(Oc1ccc(/C=N/O)cc1)c1ccccc1 | 80.0* | 3.4 | 1.2 | 78.2* | 45.4 | 1.3 | 66.2* | 64.8* | 89.4* | 71.9* | 79.3*
C[C@@H]1CN([C@@H](C)CO)C(=O)CCCn2nncc2CO[C@@H]1CN(C)S(=O)(=O)c1ccc(F)cc1 | . | 19.2 | . | . | . | -8.3 | . | . | . | . | .
Fc1ccccc1Nc1nc2ccccc2o1 | 96.6* | 19.8 | . | 98.9* | 93.7* | 25.7 | 96.6* | 98.5* | 101.9* | 97.2* | 96.2*
O=C(NC1CCCCC1)C1(S(=O)(=O)c2ccc(Cl)cc2)CC1 | -2.3 | 1.5 | . | -39.0 | 2.9 | 12.4 | . | . | . | . | .
O=C(/C=C/Nc1ccc(F)cc1F)c1ccc(Br)cc1 | 67.5* | -63.9 | . | 15.6 | 0.0 | 41.7 | -5.8 | -3.2 | -1.4 | 16.9 | 3.4
c1ccc(CN(CCN2CCOCC2)Cc2ccccc2)cc1 | . | 0.0 | . | . | . | 10.7 | . | . | . | . | .
O=[N+]([O-])c1ccc(C=Nc2cccc3ccccc23)s1 | 41.1 | -394.0 | 11.5 | 58.1* | 47.4 | 10.7 | 4.7 | 1.7 | -5.2 | -5.2 | -3.7
CN(Cc1ccccc1)S(=O)(=O)c1ccc(Cl)c(C(=O)NCc2cccnc2)c1 | 8.3 | 0.6 | . | -14.6 | -8.0 | -0.8 | . | . | . | . | .
O=C(c1ccc2c(c1)OCCCO2)c1cccs1 | 49.6 | 10.0 | 31.7 | 53.8* | 29.9 | 24.0 | 51.5* | 49.6 | 82.2* | 66.4* | 63.3*
COc1cc(/C=N/Nc2ccc(C(=O)O)cc2)ccc1O | 98.1* | -223.9 | 17.6 | 98.7* | 95.6* | 1.1 | 97.5* | 97.9* | 102.6* | 94.4* | 96.7*
Cc1cc(C)c2c(N)c(-c3nc4ccccc4[nH]3)sc2n1 | 0.9 | -484.6 | -0.6 | -8.2 | -4.3 | -1.9 | . | . | . | . | .
O=C(Nc1ccc(N=Nc2ccccc2)cc1)c1ccc(Cl)cc1Cl | 3.9 | 19.8 | -0.4 | -4.7 | -1.2 | -18.7 | . | . | . | . | .
COCC(=O)Nc1ccc(OCc2ccccc2)cc1 | 39.1 | 14.5 | 19.2 | 29.9 | 15.6 | 3.0 | . | . | . | . | .
O=C(Nc1ccccc1)Nc1ccc2snnc2c1 | 61.7* | -1.0 | 23.8 | 61.7* | 38.2 | -1.9 | 56.4* | 53.7* | 76.6* | 39.3 | 63.3*
Cc1cc(N=Nc2c(O)c3ccccc3[nH]c2=O)ccc1N=Nc1ccc(C(=O)N(C)C)cc1 | 3.0 | 20.4 | 20.4 | 9.1 | 7.2 | 34.5 | . | . | . | . | .
O=C(Nc1ccnc(=O)[nH]1)c1sc2ccccc2c1Cl | 54.0* | -78.5 | 17.9 | 74.3* | 52.2* | 1.4 | 1.6 | -2.3 | 6.8 | 11.1 | 4.2
SMILES | SENP7 inh | SENP8 block-1 | PPC-1+TRAIL kill | SENP6 inh | SENP8 block-2 | TRAIL sens C8 | SENP8 confirm | SENP6 conf | SENP7 confirm | Casp3 select | SENP luc ctr
Oc1cc(NCCc2cccnc2)cc2cccnc12 | 39.5 | -157.9 | . | 71.6* | 48.4 | 43.7 | 14.3 | 49.4 | 14.1 | 88.1* | -3.5
Cc1ccc2c(C)c(C(=O)Nc3ccc(S(=O)(=O)Nc4onc(C)c4C)cc3)oc2c1 | 0.1 | -4.2 | . | 5.8 | 14.2 | -20.6 | . | . | . | . | .
CCN(CC(=O)Nc1ccc(Br)cc1)C(=O)c1nc2nc(C)cc(C)n2n1 | 9.7 | 11.8 | . | 6.5 | -10.8 | -9.5 | . | . | . | . | .
CCC(C)[C@H](NC(=O)[C@@H]1CSC2c3ccccc3C(=O)N21)C(=O)NCc1ccco1 (stereo partly specified) | 6.8 | -2.9 | . | -1.1 | -1.3 | -0.9 | . | . | . | . | .
O=C1NC(=O)/C(=C\c2cn(CC(=O)N3CCOCC3)c3ccccc23)S1 | 3.8 | -4.6 | . | -14.0 | 3.5 | 3.8 | . | . | . | . | .
CCCn1c(N)c(N(CCOC)C(=O)c2cc(C)cc(C)c2)c(=O)[nH]c1=O | 3.9 | 1.3 | . | 22.7 | 0.8 | -7.0 | . | . | . | . | .
COc1ccc(C(=O)NN/C(=N/S(=O)(=O)c2ccc(C)cc2)c2ccccc2)cc1 | 78.3* | -152.0 | 21.0 | 87.7* | 54.0* | 27.9 | 68.7* | 64.3* | 88.3* | 69.9* | 72.7*
Cc1ccccc1NC(=O)CSc1nnc(CNC(=O)c2ccc3c(c2)OCO3)n1C | -9.8 | 4.4 | . | -35.3 | -4.5 | 6.8 | . | . | . | . | .
Oc1ccc(CCNc2ncnc3ccc(Cl)cc23)cc1 | -4.0 | -7.7 | . | -19.9 | -3.0 | 28.7 | . | . | . | . | .
Cn1ccnc1SCC(=O)c1c[nH]c2ccccc12 | 49.7 | -9.1 | 11.5 | 58.3* | 32.6 | 2.4 | 47.9 | 41.7 | 78.2* | 78.2* | 53.9*
CC(=O)N(C)c1ccc(N=Nc2c(C)[nH]n(C(N)=S)c2=O)cc1 | 84.7* | 17.6 | -17.3 | 77.5* | 78.2* | 18.1 | 86.4* | 86.9* | 98.5* | 95.9* | 90.4*
